Measurements taken from PubChem BioAssay (Tox21).
Records with an inconclusive call do not appear. A call without a number means that no potency is given here. A number with no mark means an inactive call. Active and inactive are the calls of the source. The call rests on the fitted dose curve.

Assay: p53 small molecule agonists, cell-based qHTS assay with human liver microsomes: qHTS cell viability counter screen (AID 1963579); further: nearly all actives have a fitted effect of over 45% in size
Conditions: p53RE-bla HCT-116 viability, ATP luminescence, 16 h, HLM; series mostly up to 66 µM
From the text: National Center for Advancing Translational Sciences [NCATS]
Division of Preclinical Innovation [DPI]
U.S. Environmental Protection Agency [EPA]
National Institutes of Environmental Health Sciences [NIEHS]
National Toxicology Program [NTP]
U.S. Food and Drug Administration [FDA]
p53, a tumor suppressor protein, is activated following cellular insult, including DNA damage and other cellular stresses. The activation of p53 regulates cell fate by inducing DNA repair, cell cycle arrest, apoptosis, or cellular senescence. The activation of p53, therefore, is a good indicator of DNA damage and other cellular stresses. […] The activation of the reporter gene under culture conditions can be detected by fluorescence intensity. This cell line was used to screen the Tox21 10K compound library in the condition of presence of human liver microsomes and to identify agonists that activate the p53 signaling pathway after in vitro metabolic activation (Ooka et al., Archive of Toxicology 96:1975-1987, 2022).
Tox21 Assay Protocol Summary:
The p53RE-bla cells were dispensed at 4,000cells/3ul/well in 1536-well black-clear bottom plates. After the assay plates were incubated at 37 C, 5% CO2 incubator for 5 hours, 23 nL of compounds dissolved in DMSO, positive controls or DMSO only was transferred to the assay plate. Following compound addition, 3 uL of human liver microsomes (XenoTech, Kansas City, KS) at final concentration of 0.5 mg/mL and 1uL of B-Nicotinamide adenine dinucleotide 2'-phosphate (NADPH) at final concentration of 0.5 mg/mL were transferred to the assay plate. The plates were incubated at 37 C for 16 hours. 1 uL of LiveBLAzer detection mixture was added to each well and the plates were incubated at room temperature in the dark for 2 h. Fluorescence intensity at 460 and 530 nm emission and 405 nm excitation were measured by an Envision plate reader. For cell viability readout that measures cytotoxicity, 4 ul/well of CellTiter-Glo reagent was added into the assay plates using a Flying Reagent Dispenser. After 30 min incubation at room temperature, the luminescence intensity in the plates was measured using a ViewLux plate reader.

| Structure (SMILES) | Potency | activity change, negative = cytotoxicity |
| --- | --- | --- |
| CCC1Nc2cc(Cl)c(S(N)(=O)=O)cc2S(=O)(=O)N1 (stereo not given) | inactive |  |
| Cc1cc(C(=C2C=CC(=Nc3ccc(S(=O)(=O)O)cc3S(=O)(=O)O)C=C2)c2ccc(Nc3ccc(S(=O)(=O)O)cc3)cc2)ccc1N | inactive |  |
| O=C(OCCc1ccccc1)c1ccccc1 | inactive |  |
| Cc1[nH]c(C)c(Cl)c(=O)c1Cl |  | -0.426% [at 13.5 µM] |
| CCOC(=O)Nc1ccc2c(c1)N(C(=O)CCN1CCOCC1)c1ccccc1S2 | inactive |  |
| CN1CCC(=C2c3ccccc3CCc3cccnc32)CC1 | inactive |  |
| CNCc1cc(F)ccc1Oc1ccc(Cl)c(Cl)c1 | inactive |  |
| Cc1cc(C)c(C)c(C)c1 | inactive |  |
| O=C(/C=C/c1ccc([N+](=O)[O-])cc1)c1ccccc1 | inactive |  |
| O=C(NS(=O)(=O)/C=C/c1cccs1)c1ccc(F)cc1Br | inactive |  |
| COc1cc(C)nc(-n2nc(C)cc2OC)n1 | inactive |  |
| CCC(C)(CCC(C)C)C(=O)O (stereo not given) | inactive |  |
| c1ccc2sc(SSc3nc4ccccc4s3)nc2c1 |  | -2.64% [at 13.5 µM] |
| O=C1NC(=O)c2cc([N+](=O)[O-])ccc21 | inactive |  |
| Cc1cccc2c1cc1ccc3cccc4ccc2c1c34 | inactive |  |
| OCCCCCO | inactive |  |
| C=C[Si](OC)(OC)OC | inactive |  |
| CC[C@@H]([C@H](C)O)n1ncn(-c2ccc(N3CCN(c4ccc(OC[C@@H]5CO[C@@](Cn6cncn6)(c6ccc(F)cc6F)C5)cc4)CC3)cc2)c1=O | inactive |  |
| FC(F)(Cl)C(F)(Cl)Cl | inactive |  |
| CN(C)C(=O)COC(=O)Cc1ccc(OC(=O)c2ccc(N=C(N)N)cc2)cc1 | inactive |  |

| Structure (SMILES) | Potency | activity change, negative = cytotoxicity |
| --- | --- | --- |
| COc1cc(NS(=O)(=O)c2ccc(N)cc2)nc(C)n1 | inactive |  |
| CCCCCCCCS(=O)C(C)Cc1ccc2c(c1)OCO2 (stereo not given) | inactive |  |
| CCCCCCCCNC | inactive |  |
| CC(C)NC(=O)c1ccc(C=O)cc1 | inactive |  |
| CCCCC/C=C\C/C=C\CCCCCCCC(=O)NC(C)c1ccccc1 (stereo not given) | inactive |  |
| CC(=O)c1ccc2c(c1)Cc1ccccc1-2 | inactive |  |
| CN1CCC(N(Cc2cccs2)c2ccccc2)CC1 | inactive |  |
| CC(C)O.CC(C)O.CCOC(=O)/C=C(\C)O.CCOC(=O)/C=C(\C)O.[Ti] | inactive |  |
| CCCCCCCCS(=O)(=O)O | inactive |  |
| NCCc1ccn[nH]1 | inactive |  |
| C=CC(=O)OCCOc1ccccc1 | inactive |  |
| O=C1OC(=O)c2c(Br)c(Br)c(Br)c(Br)c21 | inactive |  |
| COC(C)=O | inactive |  |
| O=[N+]([O-])c1cc(N(CCO)CCO)ccc1NCCO | inactive |  |
| CC(C)(C)C1CCC(CC2=C(O)c3ccccc3C(=O)C2=O)CC1 (stereo not given) | inactive |  |
| O=C1c2ccccc2C(=O)N1CCc1noc(-c2ccc(CN3CCCCCC3)s2)n1 | inactive |  |
| CCCCCCCCOC(=O)c1cc(O)c(O)c(O)c1 | inactive |  |
| c1csc(SSc2cccs2)c1 | inactive |  |
| CC(=O)OCC(=O)[C@H]1CC[C@H]2[C@@H]3CCC4=CC(=O)CC[C@]4(C)[C@H]3CC[C@]12C | inactive |  |
| CCOCCn1c(N2CCCN(C)CC2)nc2ccccc21 | inactive |  |
